Assay outcomes from PubChem.
12-LOX inh – inhibitors of human 12S-lipoxygenase ALOX12 | P18054 | purified 12hLO, xylenol orange hydroperoxide absorbance | Potency, µM (titrated, usually from 108 µM), inactives show at the top dose activity change, negative = inhibition, actives largely listed as inhibitors | 580,000 tested, 1.1% active | AID 1671190; note: potency is the fitted concentration of half-maximal effect
Target sequence (P18054 whole entry, looked up): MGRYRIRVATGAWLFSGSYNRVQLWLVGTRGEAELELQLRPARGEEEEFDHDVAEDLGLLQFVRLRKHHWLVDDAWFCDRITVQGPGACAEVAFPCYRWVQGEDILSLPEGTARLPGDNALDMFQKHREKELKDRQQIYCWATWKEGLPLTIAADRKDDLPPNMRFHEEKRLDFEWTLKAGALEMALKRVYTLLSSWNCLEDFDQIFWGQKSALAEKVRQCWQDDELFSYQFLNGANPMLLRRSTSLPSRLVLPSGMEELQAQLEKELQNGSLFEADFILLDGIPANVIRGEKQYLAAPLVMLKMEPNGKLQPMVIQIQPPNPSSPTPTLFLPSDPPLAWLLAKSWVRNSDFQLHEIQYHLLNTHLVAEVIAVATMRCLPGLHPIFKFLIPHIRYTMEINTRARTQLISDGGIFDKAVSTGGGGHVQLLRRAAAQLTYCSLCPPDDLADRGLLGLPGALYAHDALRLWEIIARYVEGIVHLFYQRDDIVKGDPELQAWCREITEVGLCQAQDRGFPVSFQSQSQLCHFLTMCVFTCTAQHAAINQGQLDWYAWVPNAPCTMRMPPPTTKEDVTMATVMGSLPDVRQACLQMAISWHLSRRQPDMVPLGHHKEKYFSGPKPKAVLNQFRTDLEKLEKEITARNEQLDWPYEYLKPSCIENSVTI
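Purified human 12hLO (150 nM final) in 25 mM Hepes, 0.01% Triton X-100, pH 7.0 was preincubated 15 min at room temperature with compound. Then 40 uM arachidonic acid was added, 30 min. Hydroperoxide was read by Fe-XO absorbance ratio 573/405 nm.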
HT1080 IDH1KD tx – toxicity to HT-1080 IDH1 knockdown cells (counter line); HT-1080 IDH1 knockdown viability, ATP luminescence, 48 h; Potency, µM (series often up to 46.1 µM), inactives show top-dose activity, negative = toxicity, actives largely listed as cytotoxic; 360,000 tested, 2% active;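 note: potency is the fitted concentration of half-maximal effect; 0% = DMSO wells and -100% = cell-free medium wells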
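Assay cells: HT-1080 with IDH1 knockdown, 750 per well, RPMI/5% FBS. Exposure: 48 h at 37 °C following 2 h pre-incubation. Read: CellTiter-Glo luminescence; fitted concentration-response, curve class assigned.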
TDP1 cell noCPT – qHTS for Inhibitors of human tyrosyl-DNA phosphodiesterase 1 (TDP1): qHTS in cells in absence of CPT. AID 686978, 2013. DT40 Tdp1-/- hTDP1 cells, no CPT, ATP luminescence, 48 h. Potency, µM (series often up to 46.2 µM), for the others: at the top dose activity change, negative = growth inhibition, usual class: inhibitors. 420,000 tested, 15% active; note: potency is the fitted concentration of half-maximal effect; nearly all actives have a fitted effect of over 55% in size
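Seeded 400 DT40-hTDP1 cells/well (vehicle DMSO, no 20 nM CPT); pinned compounds; ≥48 hr at 37 °C; CellTiter-Glo luminescence as viability measure.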
HT1080NT lethal – kills 2HG-producing HT-1080-NT fibrosarcoma cells. HT-1080-NT fibrosarcoma viability, CellTiter-Glo ATP luminescence, 48 h. Potency, µM (titrated, usually from 46.1 µM), for the others: at the top dose activity, negative = less viability, most hits filed as cytotoxic. 360,000 tested, 1.6% active;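 note: NT is the 2HG producing partner of a matched IDH1 knockdown line; potency is the fitted concentration of half-maximal effect; 0% = DMSO-treated cells and -100% = media-only wells without cells; nearly all actives have a fitted effect of over 55% in size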
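A 48-hour cytotoxicity screen used HT-1080-NT cells plated 2 hours before compound delivery. ATP-based CellTiter-Glo luminescence measured viability, normalized to DMSO and no-cell controls.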
IL1B secr inh – inflammasome signaling inhibition, IL-1 beta readout; THP-1 LPS/ATP IL-1B secretion, AlphaLISA, 16 h; hits give low values; activity change, % at 57.5 µM; 360,000 tested, 4.7% active; AID 743279; in the data active = activity change below about -50%; inconclusive = mostly about -30% to -49%
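Secreted IL-1B measured by AlphaLISA bead assay after 16 h compound exposure of THP-1 cells; compounds (final up to 57.5 uM) added 1 h before LPS (250 ng/mL) and ATP (1.25 mM) stimulation; lower signal means less secretion.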
TDP1 cell CPT – growth inhibition of DT40 Tdp1-/-;hTDP1 cells with camptothecin (screen for TDP1 inhibitors) | chicken DT40 Tdp1-/-;hTDP1 cells + 20 nM CPT, ATP luminescence, 48 h | Potency, µM (series often up to 46.2 µM), for inactives: at the highest dose activity change, negative = growth inhibition, actives largely listed as inhibitors | 420,000 tested, 12% active | AID 686979; note: potency is the fitted concentration of half-maximal effect; nearly all actives have a fitted effect of over 55% in size
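Cell growth measured by CellTiter-Glo luminescence after a minimum 48 h, 37 C compound exposure with 20 nM CPT in Tdp1-knockout DT40 cells stably expressing hTDP1, seeded 400/well; qHTS titration format.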
Active calls of the source: *; i = inactive; u = inconclusive; x = no result shown; [ ] = remark or other dose. Many of the other results were omitted from the sample, so hits are more common in it than they were. Unless noted, calls come from the whole dose curve; as a rule, active = well fitted curve in the direction sought with a large enough effect; inconclusive = small, poorly fitted or top-dose-only effect, or another doubt; inactive = no such curve, though single readings can be large; an effect the other way counts as inactive or inconclusive. Unless noted, % is set by controls: 0 for no effect and ±100 for the full control effect.

SMILES | 12-LOX inh | HT1080 IDH1KD tx | TDP1 cell noCPT | HT1080NT lethal | IL1B secr inh | TDP1 cell CPT
COc1ccc(-c2cnc3[nH]cc(CC(=O)Nc4ccncc4)c3c2)cc1 | 35.7%[176 µM] | x | x | x | x | x
CCOC(=O)c1sc2ncnc(N3CCN(C)CC3)c2c1C | -0.8% | -3.7% | u | -2.1% | u | u
COc1ccc(NC(=O)c2cc(-c3ccc(OC)c(OC)c3)nc3ccccc23)c(OC)c1 | -2.5% | -27.6% | 16.4µM* | -6.0% | 5.5 | 29.1µM*
CCCCN1C(=O)C(O)(CC(=O)c2c(C)n[nH]c2C)c2ccccc21 (stereo not drawn) | 3.0% | x | x | x | x | x
CC(C)(C)C(=O)Cn1c(=N)n(Cc2ccccc2)c2ccccc21 | u | u | 14.6µM* | u | -26.8 | 20.6µM*
CCn1c(=O)c2cc(C(=O)N(C)CC(OC)OC)sc2c2ccccc21 | 0.0% | 0.0% | u | -1.8% | 11.3 | u
O=C(c1cnc(C2CC2)nc1)N1C[C@@H](CN2CCCCCC2)[C@@H](CO)C1 | 49.8% | x | x | x | x | x
Cc1cc(C)nc(NC(=O)C(c2ccccc2)c2ccccc2)c1 | -14.4% | -1.0% | 14.6µM* | 6.1% | -5.4 | u
COc1ccc(CN2CCN(Cc3cccc(OC)c3OC)CC2)cc1 | 0.447µM* | x | x | x | x | x
COc1ccccc1NC(=O)C1CCCN(S(=O)(=O)c2ccc3[nH]c(=O)ccc3c2)C1 (stereo not drawn) | -6.2% | 1.1% | u | 6.0% | 25.1 | 20.6µM*
Cc1ccc(C)c(N(C)C(=O)C2CCN(c3ncnc4c3nc3n4CCCCC3)CC2)c1 | 2.5% | x | u | x | x | u
CC(=O)Nc1cccc(C(=O)Nc2ccccc2N2CCOCC2)c1 | -17.6% | u | 25.9µM* | u | 13.0 | u
Cc1c(C(=O)N2CCN(c3ccccn3)CC2)sc2ncnc(N3CCOCC3)c12 | u | 5.6% | -18.1% | 1.4% | -1.0 | -16.1%
COc1ccc(C2c3[nH]c4ccccc4c3CCN2Cc2cccn2-c2ncccn2)cc1C (stereo not drawn) | -8.2% | 23.1µM* | 16.4µM* | 25.9µM* | -26.8 | 14.6µM*
Cc1oc(-c2cccs2)nc1C(=O)N1CCCCCC1 | 10.6% | x | x | x | x | x
CC1CCN(CC(CS(=O)(=O)c2ccc([N+](=O)[O-])cc2)N2CCC(C)CC2)CC1 (stereo not drawn) | -23.3% | 5.1% | 2.31µM* | -2.6% | -76.4* | 2.06µM*
Cc1sc(NC(=O)c2cccs2)nc1-c1ccccc1 | -26.2% | -16.5% | u | -12.9% | u | 23.1µM*
O=C(NNc1ccc([N+](=O)[O-])cc1)C12CC3CC(CC(C3)C1)C2 | u | -28.0% | u | u | -16.7 | u
Cn1c(=O)c2c(nc(Cl)n2Cc2ccccc2Cl)n(C)c1=O | 20.8% | x | x | x | x | x
NC(=O)c1sc2nccc(Nc3ccccc3)c2c1N | u | -13.1% | 20.6µM* | -7.3% | -11.6 | 10.3µM*
CN(C)S(=O)(=O)c1cccc(C(=O)NCCNC(=O)c2cccc(S(=O)(=O)N(C)C)c2)c1 | 0.0% | 5.2% | -9.2% | 5.1% | -3.8 | -6.1%
C(=N\Nc1nc2ccccc2[nH]1)/c1c[nH]c2ccccc12 | u | u | 16.4µM* | 16.4µM* | -95.1* | u
Cc1ccc2c(c1)C=CC(C)(C)S2=O (stereo not drawn) | -21.9% | 0.6% | -3.6% | -5.4% | 10.4 | -3.6%
O=C(CSC1=NCCN1)C1COc2ccccc2O1 (stereo not drawn) | 0.0% | u | u | 2.3% | -12.6 | 18.4µM*
Cc1ccc(S(=O)(=O)N2CCN(C(=O)c3ccccc3OCc3c(C)noc3C)CC2)cc1 | -39.2% | -7.1% | u | -10.2% | 15.5 | 18.4µM*
Cc1ccc(S(=O)(=O)N(C)c2ccc(C(=O)Nc3cccc(C)n3)cc2)cc1 | -12.0% | -13.4% | u | 1.5% | i | u
